Test results published in the supplement of paper PMC10981050.
Structures can show the parent of a compound that is named as a salt.

System: MARIMO
Experiment: cell viability relative to vehicle control; higher = less cytotoxic
Settings: 10 µM; SRSF2 genotype: SRSF2 P95H/wt
How it was run: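 Screening covered the Selleck bioactive, kinase and epigenetic probe libraries, less identity-inconsistent compounds, on CRISPR-edited mutant clones and isogenic wild-type clones of four leukaemia lines. Cells, at 2000 per well in 50 µL medium, received a single 10 µM acoustically dispensed dose. After 48 h the supernatant was removed and CellTiter-Glo luminescence was read. Viability was analysed in Genedata Screener as percent of the on-plate vehicle control.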

SMILES | cell viability [%]
c1ccc2[nH]c(-c3cscn3)nc2c1 [Thiabendazole] | 98.8
CC1(C)S[C@@H]2[C@H](NC(=O)C(c3ccccc3)S(=O)(=O)O)C(=O)N2[C@H]1C(=O)O (stereo partly drawn) [Sulbenicillin Sodium] | 104
COc1ccc(COc2ccc(Cc3cnc(N)nc3N)cc2OC)cc1 | 84
CNC(=O)c1cnn(-c2nc(N)c3ncn([C@@H]4O[C@H](CO)[C@@H](O)[C@H]4O)c3n2)c1 [Regadenoson] | 102
O=C1CCC(N2C(=O)c3ccccc3C2=O)C(=O)N1 (stereo not drawn) [Thalidomide] | 83.2
C[C@@]1(C(=O)Nc2ccc(F)nc2)CCCN1c1nc(Nc2cc(C3CC3)n[nH]2)c2cccn2n1 | 38.7
COc1cc(C(=O)NC2CCN(C)CC2)ccc1Nc1ncc2c(n1)N(C1CCCC1)CC(F)(F)C(=O)N2C | 31.6
COc1nc2ccc(Br)cc2cc1[C@@H](c1ccccc1)[C@@](O)(CCN(C)C)c1cccc2ccccc12 [Bedaquiline] | 70.4
CC(C)=CCC/C(C)=C/C=O [Citral] | 88.4
O=C(/C=C/c1ccc(O)c(O)c1)c1ccc(O)cc1O [Butein] | 52.6
COc1ccc(CCc2nc3cc(-c4c(C)noc4C)ccc3n2C[C@H](C)N2CCOCC2)cc1Cl | 76.9
CC(O)c1cc(C(=O)N[C@@H](C)Cn2ccc(-c3ccc(C#N)c(Cl)c3)n2)n[nH]1 (stereo partly drawn) | 90.6
Cc1cc(C)nc(SCC(=O)Nc2ncc(Cc3cccc4ccccc34)s2)n1 | 78.5
COc1ccc(CCNCc2ccc(OCc3ccc(Cl)nc3)c(OC)c2)cc1OC | 87.4

Same assay, conditions: 10 µM; SRSF2 genotype: SRSF2 wt/wt

SMILES | cell viability [%]
OC[C@H]1O[C@@](CO)(O[C@H]2O[C@H](CO)[C@@H](O)[C@H](O)[C@H]2O)[C@@H](O[C@H]2O[C@H](CO)[C@@H](O)[C@H](O)[C@H]2O)[C@@H]1O [D-(+)-Melezitose] | 115
COc1ccc2c3c1O[C@H]1C[C@@H](O)C=C[C@@]31CCN(C)C2 [Galanthamine] | 106
COc1cc(C(=O)O)ccc1O [Vanillic acid] | 105
CN[C@H]1CC[C@@H](c2ccc(Cl)c(Cl)c2)c2ccccc21 [Sertraline HCl] | 48
Clc1ccc(CSC(Cn2ccnc2)c2ccc(Cl)cc2Cl)cc1 (stereo not drawn) [Sulconazole Nitrate] | 43.2
CC1(C)[C@@H](O)CC[C@]2(C)[C@H]3C(=O)C=C4[C@@H]5C[C@@](C)(C(=O)O)CC[C@]5(C)CC[C@@]4(C)[C@]3(C)CC[C@@H]12 [Enoxolone (Glycyrrhetin)] | 105
C[C@H](N=C(NC#N)Nc1cccc2ncccc12)c1ccccc1 | 107
CC(C)n1nc(-c2cc3cc(O)ccc3[nH]2)c2c(N)ncnc21 [Torkinib (PP242)] | 23
CC1(C)O[C@@H]2C[C@H]3[C@@H]4CCC5=CC(=O)C=C[C@]5(C)[C@H]4[C@@H](O)C[C@]3(C)[C@]2(C(=O)CO)O1 [Desonide] | 110
O=C(Nc1ccccc1)N1CCN(c2nc(-c3ccccc3)ns2)CC1 | 92.7
O=C1C[C@@H](c2ccccc2)Oc2cc(O)cc(O)c21 [Pinocembrin] | 99.8
CC1OC(OC2C(OC3CCC4(C)C(CCC5(C)C4CC=C4C6CC(C)(C)CCC6(C(=O)OC6OC(COC7OC(CO)C(O)C(O)C7O)C(O)C(O)C6O)CCC45C)C3(C)CO)OCC(O)C2O)C(O)C(OC2OC(CO)C(O)C(O)C2O)C1O (stereo not drawn) [Macranthoidin A] | 102
Cc1ccc(Nc2c(F)cccc2Cl)c(CC(=O)O)c1 [Lumiracoxib (COX-189)] | 96
CC(C)=CCC[C@](C)(O[C@@H]1O[C@H](CO)[C@@H](O)[C@H](O)[C@H]1O)[C@H]1CC[C@]2(C)[C@@H]1[C@H](O)C[C@@H]1[C@@]3(C)CC[C@H](O)C(C)(C)[C@@H]3CC[C@]12C [Ginsenoside CK] | 104
CCCCCCCCCC(C)=O [Methylnonylketone] | 101
COc1cc(O)c(C(=O)/C=C/c2ccccc2)c(OC)c1 [Flavokawain B] | 39
c1ccc(CNc2nc(NCc3ccccc3)c3ccccc3n2)cc1 | 11
Nc1nonc1C(=Nc1ccc(F)c(Cl)c1)NO | 97.2
NC(=O)c1ccc[n+]([O-])c1 [Nicotinamide N-oxide] | 109
CCCCNC(=O)NS(=O)(=O)c1ccc(C)cc1 [Tolbutamide] | 116

SMILES | cell viability [%]
O=C(CCN1CCN(C(=O)OCc2cc(Cl)cc(Cl)c2)CC1)c1ccc2[nH]c(=O)oc2c1 | 106
CC1=NN(c2ccccc2)C(=O)C1 [Edaravone (MCI-186)] | 108
CNC(=C[N+](=O)[O-])NCCSCc1csc(CN(C)C)n1 [Nizatidine] | 107
CC1=C(/C=C/C(C)=C/C=C/C(C)=C/C=C/C=C(C)/C=C/C=C(C)/C=C/C2=C(C)C(=O)[C@@H](O)CC2(C)C)C(C)(C)C[C@H](O)C1=O [Astaxanthin] | 96.9
O=C(O)c1cc(O)c2c(c1)[C@@H]([C@H]1c3cc(C(=O)O)cc(O)c3C(=O)c3c(O[C@@H]4O[C@H](CO)[C@@H](O)[C@H](O)[C@H]4O)cccc31)c1cccc(O[C@@H]3O[C@H](CO)[C@@H](O)[C@H](O)[C@H]3O)c1C2=O [Sennoside B] | 88.2
c1ccc2[nH]c(-c3cscn3)nc2c1 [Thiabendazole] | 103
CC1(C)S[C@@H]2[C@H](NC(=O)C(c3ccccc3)S(=O)(=O)O)C(=O)N2[C@H]1C(=O)O (stereo partly drawn) [Sulbenicillin Sodium] | 113
COc1ccc(COc2ccc(Cc3cnc(N)nc3N)cc2OC)cc1 | 92.8
CNC(=O)c1cnn(-c2nc(N)c3ncn([C@@H]4O[C@H](CO)[C@@H](O)[C@H]4O)c3n2)c1 [Regadenoson] | 103
O=C1CCC(N2C(=O)c3ccccc3C2=O)C(=O)N1 (stereo not drawn) [Thalidomide] | 86.4
C[C@@]1(C(=O)Nc2ccc(F)nc2)CCCN1c1nc(Nc2cc(C3CC3)n[nH]2)c2cccn2n1 | 33.2
COc1cc(C(=O)NC2CCN(C)CC2)ccc1Nc1ncc2c(n1)N(C1CCCC1)CC(F)(F)C(=O)N2C | 26.3
COc1nc2ccc(Br)cc2cc1[C@@H](c1ccccc1)[C@@](O)(CCN(C)C)c1cccc2ccccc12 [Bedaquiline] | 69.3
CC(C)=CCC/C(C)=C/C=O [Citral] | 98.9
O=C(/C=C/c1ccc(O)c(O)c1)c1ccc(O)cc1O [Butein] | 64.7
COc1ccc(CCc2nc3cc(-c4c(C)noc4C)ccc3n2C[C@H](C)N2CCOCC2)cc1Cl | 70.5
CC(O)c1cc(C(=O)N[C@@H](C)Cn2ccc(-c3ccc(C#N)c(Cl)c3)n2)n[nH]1 (stereo partly drawn) | 93.5
Cc1cc(C)nc(SCC(=O)Nc2ncc(Cc3cccc4ccccc34)s2)n1 | 86.9
COc1ccc(CCNCc2ccc(OCc3ccc(Cl)nc3)c(OC)c2)cc1OC | 95.2
